# Screening results from PubChem BioAssay.
# ASM inhibitor = inhibitors of human secretory acid sphingomyelinase. P17405. AID 504937. placental ASM, HMU-PC fluorogenic substrate, 60 min. Potency, µM (doses to about 57.5 µM), usual class: inhibitors. hit rate 0.006% among 340,000
# Target sequence (P17405 47-631 limits assumed): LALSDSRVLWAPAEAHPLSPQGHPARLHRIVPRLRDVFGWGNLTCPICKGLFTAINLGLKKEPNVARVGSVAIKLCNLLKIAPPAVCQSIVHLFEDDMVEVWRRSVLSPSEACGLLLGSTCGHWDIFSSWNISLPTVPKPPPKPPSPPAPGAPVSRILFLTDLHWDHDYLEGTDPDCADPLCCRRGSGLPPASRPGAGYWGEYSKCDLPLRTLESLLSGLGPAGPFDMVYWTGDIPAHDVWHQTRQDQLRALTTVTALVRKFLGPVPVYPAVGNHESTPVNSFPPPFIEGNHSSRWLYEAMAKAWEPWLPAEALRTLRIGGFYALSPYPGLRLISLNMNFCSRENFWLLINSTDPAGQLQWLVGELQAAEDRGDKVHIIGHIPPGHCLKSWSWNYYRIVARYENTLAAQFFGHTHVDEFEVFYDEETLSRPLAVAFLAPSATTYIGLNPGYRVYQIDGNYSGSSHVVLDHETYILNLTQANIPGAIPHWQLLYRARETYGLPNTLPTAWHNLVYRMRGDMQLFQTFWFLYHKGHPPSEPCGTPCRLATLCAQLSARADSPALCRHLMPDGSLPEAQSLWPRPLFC
#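 Fluorogenic HMU-PC substrate (9 uM final) is turned over by placental ASM in 60 min at 37 C after a 10 min compound preincubation. Reaction ended by alkaline stop (pH 10), with fluorescence read at 386/447 nm.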
# TDP1 cell CPT = DT40-hTDP1 cell growth loss with CPT. chicken DT40 Tdp1-/-;hTDP1 cells + 20 nM CPT, ATP luminescence, 48 h. Potency, µM (top dose mostly 46.2 µM), actives largely listed as inhibitors. hit rate 12% among 420,000; also: nearly all actives have a fitted effect of over 55% in size
#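 Cell growth measured by CellTiter-Glo luminescence after a minimum 48 h, 37 C compound exposure with 20 nM CPT in Tdp1-knockout DT40 cells stably expressing hTDP1, seeded 400/well; qHTS titration format.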
# HepG2 tox = counter-screen for TGF-b inhibitors: cytotoxicity in HepG2 cells; Potency, µM (highest dose often 46.1 µM), actives largely listed as cytotoxic; AID 588856; hit rate 0.76% among 410,000; HepG2 CAGA-GFP viability, ATP luminescence, 18 h
#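 HepG2 CAGA-GFP cells (1000/well, DMEM with 1% FBS) received compound, then TGF-beta at 500 pg/mL final, and were incubated 18 hours at 37 degrees C. Viability was read by CellTiter-Glo luminescence. Media-only wells were set as complete cell-killing and DMSO as no toxicity.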
# TGFb SMAD3 inh = TGF-b pathway inhibition; HepG2 CAGA-GFP TGF-b/SMAD3 reporter, GFP fluorescence, 18 h; TGF-beta stimulated, 500 pg/mL final; Potency, µM (titrated, usually from 46.1 µM), usual class: inhibitors; hit rate 1.2% among 410,000; AID 588855; also: nearly all actives have a fitted effect of over 65% in size
#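 Inhibition was scored as loss of TGF-beta-induced (500 pg/mL final, 18 hours, 37 degrees C) GFP in HEPG2 cells carrying a CAGA-GFP reporter, in DMEM with 1% FBS. Well GFP was summed per cell; Activity was normalised to unstimulated and stimulated DMSO wells, then concentration-response fitting.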
# TDP1 cell noCPT = qHTS for Inhibitors of human tyrosyl-DNA phosphodiesterase 1 (TDP1): qHTS in cells in absence of CPT. DT40 Tdp1-/- hTDP1 cells, no CPT, ATP luminescence, 48 h. Potency, µM (series often up to 46.2 µM), usual class: inhibitors. hit rate 15% among 420,000. AID 686978, 2013; also: nearly all actives have a fitted effect of over 55% in size
#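 Chicken DT40 Tdp1-/- cells stably complemented with human TDP1 were seeded at 400 cells/well with DMSO in place of 20 nM camptothecin. After compound pinning, cells grew at least 48 hr at 37 °C; viability read by CellTiter-Glo luminescence.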
# IL-1B inflam inh = blocks inflammasome-driven IL-1 beta release; hit rate 4.7% among 360,000; activity change, % at 57.5 µM; THP-1 LPS/ATP IL-1B secretion, AlphaLISA, 16 h; hits give low values; in the data active = activity change below about -50%; inconclusive = mostly about -30% to -49%
#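 Secreted IL-1B measured by AlphaLISA bead assay after 16 h compound exposure of THP-1 cells; compounds (final up to 57.5 uM) added 1 h before LPS (250 ng/mL) and ATP (1.25 mM) stimulation; lower signal means less secretion.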
# Hits are given with their value; i = inactive; ? = inconclusive; nt = not tested or not shown; [ ] = remark or other dose. A selection: hits, their analogues and other compounds. The true share with any hit is near 19%. Unless noted, calls follow the shape of the dose curve; as a rule, active = well fitted curve in the direction sought with a large enough effect; inconclusive = small, poorly fitted or top-dose-only effect, or another doubt; inactive = no such curve, though single readings can be large; an effect the other way counts as inactive or inconclusive.
SMILES,ASM inhibitor,TDP1 cell CPT,HepG2 tox,TGFb SMAD3 inh,TDP1 cell noCPT,IL-1B inflam inh
Cc1cc(C(=O)COc2ccc(C#N)cc2)c(C)n1CC1CCCO1 (stereo unspecified),i,29.1µM,i,i,13µM,i
COc1ccc(NC(=O)CCSc2ccc(C)cc2)cc1S(=O)(=O)Nc1ccccc1Cl,i,?,i,i,13µM,i
Cc1cc(/C=N/NC(=O)c2cc3ccccc3o2)c(C)n1C,i,15µM,i,i,23µM,i
CCOc1ccc(CCNS(=O)(=O)c2c(C)nc3scc(C)n3c2=O)cc1OCC,i,i,i,i,i,i
O=C1NC[C@H](Cc2ccccc2)N(C[C@@H]2CCCN2C[C@H](Cc2ccc(O)cc2)N2C[C@H](Cc3ccc(O)cc3)N(CC3CCCCC3)C(=O)C2=O)C1=O,nt,?,nt,nt,23µM,?
CCCCCC(C)NC(=S)NC(=O)c1cc(S(=O)(=O)N2CCOCC2)ccc1C (stereo unspecified),i,?,i,11µM,?,i
CC(=O)c1ccc(NC(=O)CCOc2ccccc2)cc1,nt,i,i,i,?,nt
CC1CCN(C(=O)CCCNC(=O)Cn2cnc3sc4c(c3c2=O)CCCC4)CC1,i,i,i,i,i,i
COc1ccc(S(=O)(=O)NCC(c2ccco2)N2CCOCC2)cc1C (stereo unspecified),nt,i,i,i,i,nt
COc1ccc(N2CC(C(=O)NCCC3=CCCCC3)CC2=O)c(OC)c1 (stereo unspecified),i,i,i,i,i,i
CCOc1ccc(C(=O)Nc2ccc(C(=O)OCc3cc(=O)n4nc(CC)sc4n3)cc2)cc1,nt,i,i,i,?,nt
O=C(Cn1c(=O)nc(-c2ccccc2)c2ccccc21)Nc1cccc(C(F)(F)F)c1,nt,i,i,i,i,nt
N=C(N)S/C=C\C(=O)O,nt,16.4µM,nt,nt,16.4µM,nt
CCN(CC)C(=O)c1ccc(CS(=O)(=O)Cc2ccccc2)cc1,i,i,i,i,i,i
COC(=O)c1cc(=O)n(Cc2ccc(F)cc2)c(=NCc2ccc(F)cc2)s1,i,i,i,i,i,i
COc1ccc(-c2nnc(N3CCCCC3)c3ccccc23)cc1,i,23.1µM,i,i,18.4µM,-65.8
O=C(CN(Cc1ccccc1)S(=O)(=O)c1cccc(C(F)(F)F)c1)NC1CCCCC1,i,?,i,i,?,i
CCOC(=O)c1cc2[nH]c3ccccc3c2[n+](-c2ccc([N+](=O)[O-])cc2)c1N,i,11.6µM,i,?,8.2µM,-58.5
Cc1ccc2cc(CN(CCN3CCOCC3)C(=O)NCc3ccccc3)c(=O)[nH]c2c1C,i,?,i,i,?,i
C[C@]12c3[nH]c4ccc(Cl)cc4c3CCN1C(=O)[C@@H](CC(=O)NCc1ccco1)C[C@@H]2C(=O)N1CCOCC1,i,18µM,i,i,21µM,i
COc1ccc(S(=O)(=O)N(CCc2ccccc2)CC(=O)NCc2ccccc2)cc1OC,nt,16µM,i,i,?,nt
CSc1nc(N)nc(SCC(=O)C23CC4CC(CC(C4)C2)C3)c1C#N,i,?,i,?,18.4µM,i
C[C@@H]1CN([C@H](C)CO)C(=O)c2c(c3ccccc3n2C)-c2ccccc2CO[C@H]1CN(C)Cc1cccc(C(=O)O)c1,nt,i,i,i,i,i
CCOC(=O)c1sc2ncn(CC(=O)Nc3cccc(C)c3)c(=O)c2c1C,nt,i,i,i,i,nt
CCOCCc1c(O)nc(SCC)[nH]c1=O,i,i,i,i,i,i
O=c1c2cc(N3CCOCC3)ccc2[nH]c(=S)n1CCN1CCCC1,i,i,i,i,i,i
N#Cc1ccccc1OCC(=O)Nc1nnc(C2CC2)s1,i,i,i,i,i,i
COc1cc(CNC(C)(C)CO)cc(Br)c1OCc1ccc(Cl)cc1,i,?,i,?,?,-114.4
